Source: PubChem BioAssay (National Center for Advancing Translational Sciences (NCATS))
Pf growth 48h: P. falciparum growth inhibition at 48 hours (one generation). P. falciparum luciferase growth in erythrocytes, 48 h. Potency, µM (doses to about 28.7 µM), for inactives: at the highest dose activity change, negative = inhibition, actives largely listed as inhibitors. 5.9% of 310,000 active. AID 504832; further: potency means the concentration at half of the fitted maximal effect
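Here the parasites carry a stable luciferase gene and grow inside erythrocytes in Albumax-based RPMI medium with compound for one erythrocytic cycle. Activity is scored as loss of luminescent signal.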
HCMV antiviral: inhibitors of human cytomegalovirus; HFF cells, HCMV-luciferase reporter, 72 h; stronger effect = lower value; activity change, negative = inhibition, % at 57.5 µM; 4.5% of 410,000 active; AID 1259415; in the data active means activity change below about -60%; inconclusive means no clear call, values can overlap the other calls; inactive means above about -39%
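Luciferase read-out from HCMV-luciferase-infected HFFs (MOI 1 PFU/cell) 72 h post infection at 37C; compounds added after 16 h cell attachment; activity normalized between buffer-only basal and Salinomycin (10uM) inhibitor controls.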
Pf growth 96h: P. falciparum growth inhibition at 96 hour, primary screen for plastid delayed-death inhibitors | AID 504834 | P. falciparum luciferase reporter growth, 96 h | Potency, µM (top dose mostly 28.7 µM), for inactives: at the top dose activity change, negative = inhibition, hits mostly inhibitors | 6.9% of 320,000 active; further: potency means the concentration at half of the fitted maximal effect
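Compounds incubated with erythrocytes infected by luciferase-expressing P. falciparum (2% hematocrit, 0.05% parasitemia final) for 96 hours, 37 C in 5% CO2. Growth inhibition scored as decreased luciferase luminescence.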
HCV inhibitor: blocks hepatitis C virus; Potency, µM (titrated, usually from 41.8 µM), for inactives: top-dose activity change, negative = inhibition, usual class: inhibitors; 3.4% of 340,000 active; Huh7.5.1 HCVcc-Cre infection, luciferase reporter, 44 h; further: potency means the concentration at half of the fitted maximal effect
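Luciferase read-out (15 sec integration) after a 15 min room-temperature substrate step quantifies HCVcc-Cre infection. Cells, 1,000 per well, had compound added 4 h post-plating, then virus at ~0.5 moi, and were cultured 44 h.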
* = called active by the depositor; u = inconclusive; x = not tested or not shown; [ ] = another dose, or the depositor's remark. Compounds with a hit are over-represented: about 13% of the library has one in this group of screens. Unless noted, the call rests on the fitted dose curve; in most records, active means well fitted inhibition curve with a large enough effect; inconclusive means small, poorly fitted or top-dose-only effect, or another doubt; inactive means no such curve, though single readings can be large or run the other way. On the % scale 0 is the no-effect control and ±100 the full control effect.

SMILES | Pf growth 48h | HCMV antiviral | Pf growth 96h | HCV inhibitor
COc1cc2c(cc1NC(=O)C(C)Sc1nc3ccccc3n1C)oc1ccccc12 (stereo not drawn) | 12µM* | 18 | 7.4µM* | 2%
CN(C)S(=O)(=O)c1cccc(NC(=O)CNC2CCCCC2)c1 | 28% | 0 | -2% | -7%
CCOC(=O)c1oc2ccccc2c1CSc1nnnn1-c1ccc(OC)cc1 | 5% | 32 | 12µM* | 13%
COC(=O)[C@]1(CC(C)C)N[C@H](c2ccc(-c3ccc(OC)cc3)cc2)[C@@H]2C(=O)N(C)C(=O)[C@@H]21 | u | 12 | u | u
Cc1cc(C)n(-c2nc(C)c(C)c(=O)n2CC(=O)Nc2ccc(Cl)c(Cl)c2)n1 | x | 35 | x | x
CCOc1ccc(-c2cc3c(=O)n(CC(=O)NCc4ccc(F)cc4)ccn3n2)cc1 | x | 47 | x | x
C[C@@H]1CN([C@@H](C)CO)C(=O)c2cc(Br)cnc2O[C@H]1CN(C)C(=O)c1ccncc1 | x | 22 | x | x
Cc1ccc(C)c(OCCn2cc(/C=C(\C#N)C(=O)NCC3CCCO3)c3ccccc32)c1 (stereo not drawn) | 2.6µM* | 6 | 1.7µM* | u
COc1cc(OC)cc(-c2nc3nc(C)c(CCC(=O)Nc4ccc(C)cc4C)c(C)n3n2)c1 | x | 11 | x | x
O=S(=O)(c1ccc(N2CCN(S(=O)(=O)c3ccc4c(c3)OCCO4)CC2)nc1)N1CCCC1 | 13µM* | -11 | -8% | -15%
Cc1cccc(CSc2ncnc3ccccc23)c1 | 16% | -15 | 43% | u
CC(=O)[C@H]1CC[C@H]2[C@@H]3CC=C4C[C@@H](O)CC[C@]4(C)[C@H]3CC[C@]12C | u | 0 | u | 9%
O=c1oc2c(CN3CCCCCC3)c(O)ccc2cc1-c1nc2ccccc2[nH]1 | 2.3µM* | x | 6% | x
Cc1ccc(Cl)cc1NS(=O)(=O)c1ccccc1 | x | -20 | x | 8%
Cc1cc(C)c(S(=O)(=O)N2CCCOC2CNC(=O)C(=O)NCCc2c[nH]c3ccccc23)c(C)c1 (stereo not drawn) | u | -82* | u | u
O=S(=O)(c1ccc(N2CCN(Cc3ccc4c(c3)OCO4)CC2)nc1)N1CCOCC1 | 15% | 0 | u | x
Cc1ccc(-c2nnc(CSc3nnc(COc4cccc5ccccc45)n3-c3ccccc3)o2)cc1 | x | 60 | 13µM* | u
COc1ccc(/C=C(\C#N)C(=O)Nc2cc(S(=O)(=O)N3CCCCC3)ccc2N2CCCCC2)cc1 | u | -13 | 8.3µM* | 1%
COc1ccc(CCNC(=O)Cc2c(C)c3cc4c(C(C)(C)C)coc4c(C)c3oc2=O)cc1 | x | 24 | x | x
Cc1ccc(C(=O)c2cn(Cc3cccc(Cl)c3)c3nc(C)ccc3c2=O)cc1 | x | -8 | x | x
N#Cc1c(N)nc2c(c1-c1ccncc1)CCCCC2 | u | 1 | 7.4µM* | -23%
CCCCOc1ccc(-c2nc(=S)[nH][nH]2)cc1 | x | 37 | 12µM* | 15%
CCOC(=O)CC(=O)Nc1ccccc1C(=O)O | 25% | 31 | 83% | -4%
COC(=O)c1ccc(Nc2cc(C)nc3ccc(C)cc23)cc1 | u | 3 | u | 10µM*
COc1ccc(C2c3cc4c(cc3OC(NNC(N)=O)C2C)OCO4)cc1 (stereo not drawn) | x | 11 | x | u
SMILES | Pf growth 48h | HCMV antiviral | Pf growth 96h | HCV inhibitor
O=c1cc(N2CCCC2)c2ccccc2o1 | 60% | -1 | -14% | 11µM*
Cn1nc(C(F)(F)F)c(C#N)c1N1CCN(c2ccc(F)cc2)CC1 | -24% | -73* | x | u
COc1ccc(N(C(=O)c2snc(C(N)=O)c2N)C(C(=O)NCc2ccccc2)c2ccc(O)cc2)cc1 (stereo not drawn) | -13% | 26 | 9% | u
CC(=O)Nc1ccc(Nc2cc3[nH]c(-c4cccc(F)c4)cc3cn2)cc1 | x | -34 | x | x
C/C(=N\N1C(=O)c2ccccc2NC1c1ccco1)c1ccccc1O (stereo not drawn) | 43% | -78* | 17% | 3.5µM*
CCS(=O)(=O)c1nc(S(=O)(=O)c2ccc(Cl)cc2)c(N2CCCC2)s1 | u | -20 | 12% | 1%
COc1ccc2nc(N3CCOCC3)cc(C)c2c1 | x | 146 | 315% | u
C=C1CCC2[C@](C)(CO)[C@H](O)CC[C@@]2(C)[C@@H]1C/C=C1\C(=O)OC[C@H]1O (stereo partly drawn) | u | -107* | u | u
O=C1CC(c2ccco2)CC2=C1C(c1ccccc1)n1nc(C(F)(F)F)nc1N2 (stereo not drawn) | 9.3µM* | -1 | x | -10%
CC(C)Cc1ccc(C(C)C(=O)Nc2cccnc2)cc1 (stereo not drawn) | u | -78* | -8% | 3.2µM*
COc1cc(-c2noc(CCC(N)=O)n2)cc(OC)c1OC | -5% | 64 | 9.3µM* | x
Cc1cccc(NC(=O)C2CCCN(S(=O)(=O)c3c(C)noc3/C=C/N(C)C)C2)c1C (stereo not drawn) | x | 21 | x | x
O=C(Nc1sc2c(c1C(=O)NCc1ccccc1)CCCC2)c1cc(=O)c2ccccc2o1 | x | -12 | x | x
N#CC(C#N)=C(Nc1ccc(F)cc1)SCc1cccc(F)c1 | u | -99* | u | 10µM*
O=C(CO/N=C/c1ccc(OC(F)F)cc1)NCc1ccco1 | -18% | 0 | 1% | -10%
Cn1c(=O)c(NCCc2ccccc2)c2c3c(cccc31)C(=O)c1ccccc1-2 | x | -10 | 9.3µM* | u
COc1ccc(S(=O)(=O)N2CCN(C(=O)c3cc(-c4ccccc4OC)n[nH]3)CC2)cc1 | 1.3µM* | -16 | -2% | u
COc1ccccc1Cc1c(-c2ccc(C)cc2)nc2ccc(C)cn12 | x | 26 | x | x
COc1ccc(OCC(=O)Nc2ccc(-c3nc4cc(C)cc(C)c4o3)cc2)cc1 | x | 46 | x | x
COc1ccc(S(=O)(=O)N2CCOCC2)cc1NC(=O)CN(C)Cc1c(F)cccc1Cl | 7.4µM* | u | u | u
Cc1cccc(OCC(=O)N(Cc2ccc(C(C)(C)C)cc2)Cc2ccco2)c1 | x | -82* | x | x
Cc1ccc2nc(N(CCCN(C)C)C(=O)c3cc4ccccc4oc3=O)sc2c1 | u | u | 10µM* | u
O=C(NCc1ccccc1)c1cccc(Nc2nc3ccccc3n3nnnc23)c1 | x | -23 | x | x
COc1ccc(Nc2nnc(-c3ccc(C)c(S(=O)(=O)N4CCN(C)CC4)c3)c3ccccc23)cc1 | x | -99* | x | x
Cc1cc(OCCN2CCCCC2)nc2ccccc12 | x | -5 | -27% | u
COc1ccc(-c2c(C(=O)c3ccccc3)[nH]c(N)c2C(=O)c2ccc(Br)cc2)cc1OC | x | 3 | x | x
Cc1ccsc1/C=N/N1CCN(c2ccccn2)CC1 | 96% | -71* | 43% | -27%
CC1CCN(S(=O)(=O)c2ccc(C(=O)Nc3nnc(-c4ccco4)o3)cc2)CC1 | u | -3 | 15µM* | u
Cc1nc(NC(=O)c2ccccc2)sc1-c1csc(Nc2cccc(Cl)c2)n1 | 9.3µM* | x | 2.6µM* | x
COCCN(C(=O)CNC(=O)c1ccco1)C(C(=O)NC1CCCC1)c1ccccc1F (stereo not drawn) | 24% | 17 | 11% | -5%
